Measured values published in PubChem BioAssay AID624417 (National Center for Advancing Translational Sciences (NCATS), 2012).
The campaign covered roughly 410,000 compounds. About 6,400 (1.6%) were called active. Inconclusive results (about 20%) are left out. Calls follow the shape of the dose curve; as a rule, active = well fitted inhibition curve with a large enough effect; inconclusive = small, poorly fitted or top-dose-only effect; inactive = no such curve, though single readings can be large or run the other way. This excerpt belongs to a sample that is enriched for actives.

Biological target: Glucagon-like peptide 1 receptor (Homo sapiens) (UniProt P43220)
Assay: qHTS of GLP-1 Receptor Inverse Agonists (Inhibition Mode); also: nearly all actives have a fitted effect of over 55% in size
Conditions: HEK293 GLP-1R CRE-luciferase, luminescence, 24 h, GLP-1R form is constitutively active; series mostly up to 38.3 µM; activity change, negative = inhibition: at the top concentration
Summary of the method: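 qHTS in 1536-well format: reporter HEK293 cells expressing constitutive GLP-1R activity in DMEM + 10% Nu serum, 24 hr with compounds at 37 deg C, luminescence read after 12 min with detection reagent.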
% is scaled to controls: 0 for no effect and ±100 for the full control effect; potency is read from the fitted curve at half-maximal effect.

Chain of Glucagon-like peptide 1 receptor (Homo sapiens) (P43220 whole entry, looked up): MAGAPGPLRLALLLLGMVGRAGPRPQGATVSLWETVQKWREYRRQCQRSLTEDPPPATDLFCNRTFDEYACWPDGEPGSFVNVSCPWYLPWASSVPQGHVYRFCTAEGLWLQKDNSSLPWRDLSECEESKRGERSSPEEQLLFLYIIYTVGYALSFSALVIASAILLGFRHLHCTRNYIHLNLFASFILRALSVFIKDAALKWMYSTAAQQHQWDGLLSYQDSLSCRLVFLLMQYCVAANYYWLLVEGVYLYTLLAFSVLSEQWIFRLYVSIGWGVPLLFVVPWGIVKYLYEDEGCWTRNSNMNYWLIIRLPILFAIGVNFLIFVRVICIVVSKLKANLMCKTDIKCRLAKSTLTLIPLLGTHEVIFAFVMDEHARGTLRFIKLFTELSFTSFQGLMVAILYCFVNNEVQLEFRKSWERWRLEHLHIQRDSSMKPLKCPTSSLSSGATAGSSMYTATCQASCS

Activity change, negative = inhibition, inactive:
COCCN(C(=S)Nc1ccccc1OC)C1CCN(C(C)C)CC1 -16.1%, Cc1sc2ncnc(SCC(=O)NC3CCS(=O)(=O)C3)c2c1C (centres undefined) -8.39%, CC(C)n1c(SCC(=O)Nc2ccccc2N2CCCCC2)nc2c1c(=O)n(C)c(=O)n2C 8.86%, COc1cccc(-c2cccc(NC(=O)C3CCN(C4CCC4)CC3)c2)c1 -12.5%, NS(=O)(=O)c1ccc(CNC(=O)c2cccc(S(=O)(=O)N3CCc4ccccc43)c2)cc1 -4.07%, COc1cc(C2CC(=O)c3cnc(NC(C)=O)nc3C2)cc(OC)c1OC (centres undefined) 30.8%, COC(=O)NC1(C(F)(F)F)NC(=O)N(C2CCCCC2)C1=O (centres undefined) 0.304%, COc1ccc(C(CNC(=O)c2ccc(S(=O)(=O)Nc3ccccc3F)cc2)N(C)C)cc1 (centres undefined) -1.55%, O=C(c1nnc(-c2ccc(Cl)cc2)o1)C1CCCC1 12.1%, CN1CCN(c2ccncc2S(=O)(=O)N2CCCC2)CC1 14%, CCCNC(=S)N1CCC(NC(=O)c2ccc(OC)cc2)CC1 2.99%, CC1(C(=O)NCc2ccc3c(c2)OCO3)CCN1C(=O)Cc1cccs1 (centres undefined) 13.1%, CCn1nc(C)cc1C(=O)N1CCCC(C(=O)c2cccc(OC)c2)C1 (centres undefined) 32.6%, S=c1[nH]nc(-c2ccc(Cl)cc2)n1CC1CCCO1 (centres undefined) 0%, CC1C(=O)N(Cc2cn(CC3CCCCC3)nn2)CCS(=O)(=O)N1Cc1ccc(-c2cccc(N(C)C)c2)cc1 (centres undefined) -14%, COc1cc2[nH]c(=O)n(Cc3ccc(C(=O)NC4CCN(Cc5ccccc5)CC4)cc3)c(=O)c2cc1OC 10.8%, O=C(COc1ccc(S(=O)(=O)Nc2cccc(C(F)(F)F)c2)cc1)N1CCOCC1 -19.7%, CCc1nnc(NC(=O)c2ccco2)s1 16.5%, COc1ccc(CN(CC(=O)NC2CCCC2)C(=O)CCC(=O)Nc2cc(C)on2)cc1 -8.66%, O=C(Nc1cccc(Cc2ccccc2)c1)Nc1ccc2nc([C@@H]3O[C@H](CO)[C@@H](O)[C@H](O)[C@H]3O)[nH]c2c1 4.05%, CCN1C(=O)[C@H]2[C@@H](c3ccccc3)N[C@]3(CCCN(Cc4ccc(C)cc4)C3=O)[C@H]2C1=O 13.6%, CCOC(=O)c1[nH]ncc1CN1CCCC(C(=O)c2ccc(OC)cc2C)C1 (centres undefined) -2.62%, Cc1c(NC(=O)CSc2nnc(-c3cccnc3)n2N)c(=O)n(-c2ccccc2)n1C 2.18%, CCCCn1nnnc1C(c1cccc(OC)c1OC)N1CCN(C/C=C/c2ccccc2)CC1 (centres undefined) -33.9%, CCCc1ccc(-c2csc(NC(=O)Cc3cccs3)n2)cc1 -59.4%, CC(=O)Nc1ccc2c3c(ccc([N+](=O)[O-])c13)CC2 1.13%, Cn1c(Nc2ccc(F)cc2)nc2cc(-c3ccsc3)sc2c1=O 13.3%, C[C@@H]1CN([C@@H](C)CO)C(=O)CCCn2cc(nn2)CO[C@H]1CN(C)S(=O)(=O)c1ccc(-n2cccn2)cc1 16.2%, O=C(C1CCN(S(=O)(=O)c2cccs2)CC1)N1CCCCCC1 0%, O=C(NCc1ccccc1)C1CNCC(C(=O)NCc2ccccc2)C1 (centres undefined) -2.63%, CC(NC(=O)CCc1cn(Cc2ccccc2Cl)c2ccccc12)c1ccccc1 (centres undefined) -8.72%, CN(C(=O)COC(=O)CNC(=O)C12CC3CC(CC(C3)C1)C2)c1ccccc1 21.8%, OCCN1CCN(c2ncnc3c2ncn3[C@H]2CN(Cc3ccco3)C[C@@H](CO)O2)CC1 27.9%, CC(=O)C[C@@H]1OC[C@H](C)N1S(=O)(=O)c1ccc(C)cc1 0.373%, COc1ccc(NS(=O)(=O)c2cccc(C(=O)NCCc3ccc(S(N)(=O)=O)cc3)c2)cc1 8.26%, O=C(Nc1ccc(Cl)cc1)c1csc([C@@H]2O[C@H](CO)[C@H](O)[C@H](O)[C@H]2O)n1 14.7%, Cc1ccc(S(=O)(=O)c2c(COC(=O)c3cccc(Cl)c3)c(-c3ccccc3)nn2C)cc1 -8.24%, Cc1cc(NC(=O)c2ccc(F)cc2)ccc1NC(=O)c1ccco1 -2.68%

Potency, inactive:
Cc1ccc(S(=O)(=O)N[C@H](CO)C(C)C)cc1

Potency, active:
C[C@@H]1C(c2ccc(F)cc2)=NN(c2ccc(Br)cc2)[C@H]1C(=O)N1CCOC1=O 10 µM, N=C(N)SCc1cccc2ccccc12 10 µM, C=CCC[C@H](Cc1ccc(F)cc1)C(=O)OC[C@@H](NC(=O)[C@@H](CC=C)CC(=O)N[C@H](CO)Cc1ccccc1)C(C)(C)C 7.94 µM, O=C(Nc1nc2c(s1)CCCC2)c1ccccc1F 4.47 µM, C/C(=N/NC(=S)Nc1ccccc1)c1ccc2c(c1)OCO2 3.16 µM, O=C(COc1ccc(Cl)cc1)N(Cc1ccco1)Cc1ccco1 10 µM, CCCCCCCC(=O)NC(Nc1ccccc1OC)C(Cl)(Cl)Cl (centres undefined) 6.31 µM, CCOc1cccc(/C=C/c2ccc3ccccc3n2)c1OC(C)=O 10 µM, Cc1ccccc1-c1nc(CS(=O)(=O)CC(=O)NC(C)c2ccccc2)c(C)o1 (centres undefined) 4.47 µM, COc1ccc(OC)c(C(=O)NC2CCCc3c2cnn3-c2cc(C)cc(C)c2)c1 (centres undefined) 10 µM
